Results reported in PubChem BioAssay (NCATS).
Inconclusive results are not listed. The source made the active and inactive calls. Unless noted, the call rests on the fitted dose curve; in most records, active means well fitted curve in either direction with a large enough effect (not every such curve was filed as active); inconclusive means small, poorly fitted or top-dose-only effect, or another doubt; inactive means flat fitted curve, though single readings scatter.

Tests used:
[1] = AP1 Signaling Pathway (AID 357); settings: ME-180 AP-1-bla reporter, EGF-induced, beta-lactamase ratio, 5 h; at 7.69 µM (top of the series) unless noted;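 further: ME-180 reporter cells stimulated with EGF at its EC50 level; on the % scale 0 is the no-effect control and ±100 the full control effect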
How it was run: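 Beta-lactamase reporter under AP-1 response element, ME-180 background. Stimulus: EC50 EGF. Compound exposure 5 h, 37 °C. Detection: CCF4, 2.5 h RT, 460/530 nm. Values: AC50 from titration.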

[2] = target: Cytochrome P450 1A2 (Homo sapiens) (UniProt P05177); test: p450-cyp1a2 (AID 410; calls by dose curve; further: potency means the concentration at half of the fitted maximal effect;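 on activity change, negative = inhibition: -100% = full effect of reference inhibitor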)
Cytochrome P450 1A2 (Homo sapiens), sequence (P05177 whole entry, looked up): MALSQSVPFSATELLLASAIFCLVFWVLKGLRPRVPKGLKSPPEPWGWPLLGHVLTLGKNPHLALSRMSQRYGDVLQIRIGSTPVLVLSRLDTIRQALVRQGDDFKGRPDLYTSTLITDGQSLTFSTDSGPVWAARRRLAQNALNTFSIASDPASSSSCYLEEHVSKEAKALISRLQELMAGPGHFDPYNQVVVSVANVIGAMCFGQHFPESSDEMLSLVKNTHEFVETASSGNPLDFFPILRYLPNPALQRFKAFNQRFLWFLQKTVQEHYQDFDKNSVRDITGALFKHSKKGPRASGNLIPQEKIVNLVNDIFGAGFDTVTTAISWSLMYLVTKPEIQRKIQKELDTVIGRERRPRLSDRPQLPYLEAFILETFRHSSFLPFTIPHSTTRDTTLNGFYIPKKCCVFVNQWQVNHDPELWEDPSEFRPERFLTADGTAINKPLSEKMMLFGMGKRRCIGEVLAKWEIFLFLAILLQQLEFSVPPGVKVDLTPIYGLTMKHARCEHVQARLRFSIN
How it was run: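 Human CYP1A2 (20nM) demethylated Luciferin-ME at its Km (100uM) in 100mM KPO4. After 10 min compound preincubation, NADPH regeneration ran the reaction 60 min at room temperature. Luciferin was read by luminescence, normalized to 57 uM furafylline.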

[3] = Stat Signaling Pathway (AID 446); settings: ME-180 SIE beta-lactamase reporter, IL-6 stimulated, 5 h; at 7.69 µM (top of the series) unless noted;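 further: ME-180 cervical cancer cells given 40 pM IL-6 alongside compound; SIE-controlled beta-lactamase reporter measured as 460/530 nm FRET emission ratio; on the % scale 0 is the no-effect control and ±100 the full control effect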
How it was run: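 ME-180 SIE-bla cells; overnight plating; cpd + IL-6 40 pM, 5 h, 37 C; LiveBLAzer 2.5 h RT; 460/530 nm emission ratio. Normalized to 300 pM IL-6 and 125 nM JAK inhibitor controls.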

[4] = target: Glucocorticoid receptor (Homo sapiens) (UniProt P04150); test: GR-GFP Redistribution (AID 450;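 active means compounds whose dose series gives a full or clear partial fitted curve of increased nuclear translocation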; further: potency means the concentration at half of the fitted maximal effect); settings: U2OS GR-GFP nuclear translocation, laser cytometry, 2 h
Glucocorticoid receptor (Homo sapiens), sequence (P04150 whole entry, looked up, the tested form may be a part): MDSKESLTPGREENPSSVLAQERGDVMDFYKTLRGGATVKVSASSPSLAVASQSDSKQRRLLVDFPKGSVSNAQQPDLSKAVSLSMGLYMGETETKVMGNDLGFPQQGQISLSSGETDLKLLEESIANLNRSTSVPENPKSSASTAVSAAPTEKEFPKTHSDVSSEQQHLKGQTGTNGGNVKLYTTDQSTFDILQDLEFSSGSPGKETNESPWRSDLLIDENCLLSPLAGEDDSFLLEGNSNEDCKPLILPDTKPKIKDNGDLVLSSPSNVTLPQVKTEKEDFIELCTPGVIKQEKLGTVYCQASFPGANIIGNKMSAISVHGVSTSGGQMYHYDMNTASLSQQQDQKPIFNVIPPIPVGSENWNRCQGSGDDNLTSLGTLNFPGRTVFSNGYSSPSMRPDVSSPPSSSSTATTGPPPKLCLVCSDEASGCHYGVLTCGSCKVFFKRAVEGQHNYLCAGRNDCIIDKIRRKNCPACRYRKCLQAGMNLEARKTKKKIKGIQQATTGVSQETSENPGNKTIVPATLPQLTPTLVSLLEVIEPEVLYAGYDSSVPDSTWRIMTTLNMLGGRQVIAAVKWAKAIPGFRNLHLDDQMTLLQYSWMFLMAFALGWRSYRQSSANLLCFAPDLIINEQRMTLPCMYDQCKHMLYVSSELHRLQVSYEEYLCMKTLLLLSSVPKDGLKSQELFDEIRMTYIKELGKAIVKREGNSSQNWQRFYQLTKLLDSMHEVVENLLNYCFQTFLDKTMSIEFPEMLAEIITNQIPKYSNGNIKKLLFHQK

[5] = target: Glucocorticoid receptor (Homo sapiens) (UniProt P04150); test: GR-EFC Redistribution (AID 451; calls by dose curve; further: potency means the concentration at half of the fitted maximal effect); settings: CHO-K1 GR-EFC translocation, beta-gal luminescence, 2 h
How it was run: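 Translocation of GR-ED fusion to nuclear EA restores b-gal, read by luminescence after 1 h room-temperature detection. Engineered CHO-K1 biosensor cells, 1,000/well, exposed 2 h at 37 C to titrations up to 46 uM final.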

[6] = target: Mitogen-activated protein kinase 10 (Mus musculus) (UniProt Q61831); test: JNK3 AlphaScreen Assay (AID 530);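 further: kinase came from lysate of stimulated human HepG2 cells; signal reports phosphorylation of biotinylated GST-cJun 1-79 at Ser73 with 10 µM ATP; on the % scale 0 is the no-effect control and ±100 the full control effect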
How it was run: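 Room-temperature AlphaScreen kinase assay; pre-activated HepG2 lysate as JNK3 source, biotin-GST-cJun(1-79) substrate, 10 uM ATP, compound 15 min preincubation.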

[7] = target: 3',5'-cyclic-AMP phosphodiesterase 4B (Homo sapiens) (UniProt Q07343); test: qHTS Assay for Inhibitors of PDE-IV (AID 607; active means well fitted activation curve with a large enough effect in the main read-out, with a control signal flat, not every such curve was filed as active; further: % of control where 0% means no effect)
3',5'-cyclic-AMP phosphodiesterase 4B (Homo sapiens), sequence (Q07343 whole entry, looked up): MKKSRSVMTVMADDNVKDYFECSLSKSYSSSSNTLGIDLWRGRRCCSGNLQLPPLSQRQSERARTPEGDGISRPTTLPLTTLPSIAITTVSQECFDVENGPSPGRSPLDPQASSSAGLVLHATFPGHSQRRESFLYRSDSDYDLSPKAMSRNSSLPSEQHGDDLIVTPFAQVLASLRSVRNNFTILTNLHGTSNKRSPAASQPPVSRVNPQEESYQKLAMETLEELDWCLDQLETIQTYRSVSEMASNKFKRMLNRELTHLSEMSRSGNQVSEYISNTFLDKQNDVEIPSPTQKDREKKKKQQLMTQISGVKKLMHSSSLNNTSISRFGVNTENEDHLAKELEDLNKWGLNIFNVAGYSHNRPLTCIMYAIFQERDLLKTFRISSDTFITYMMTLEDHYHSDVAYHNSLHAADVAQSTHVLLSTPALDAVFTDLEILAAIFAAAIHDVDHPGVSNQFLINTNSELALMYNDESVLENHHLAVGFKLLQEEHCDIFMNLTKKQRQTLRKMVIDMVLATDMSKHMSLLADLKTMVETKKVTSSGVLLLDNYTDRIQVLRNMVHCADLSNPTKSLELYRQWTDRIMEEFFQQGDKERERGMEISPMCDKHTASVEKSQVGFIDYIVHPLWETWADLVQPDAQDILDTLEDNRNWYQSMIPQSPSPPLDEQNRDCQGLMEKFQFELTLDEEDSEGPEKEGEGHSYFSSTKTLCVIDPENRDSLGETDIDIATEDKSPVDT
How it was run: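 ACTOne HEK293 cells carry a modified cAMP-gated CNG channel and express endogenous PDE4; plated 1000 cells/well, compounds up to 22.9 uM final. Membrane-potential dye fluorescence (ex 535/em 590) was read; parental cells received 10 uM forskolin + 100 uM RO 20-1724.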

[8] = target: Cytochrome P450 3A4 (Homo sapiens) (UniProt P08684); test: qHTS Assay for Activators of Cytochrome P450 3A4 (AID 885; active means well fitted curve in the direction sought with a large enough effect; an effect the other way counts as inactive or inconclusive; further: nearly all actives have a fitted effect of over 65% in size)
Cytochrome P450 3A4 (Homo sapiens), sequence (P08684 whole entry, looked up): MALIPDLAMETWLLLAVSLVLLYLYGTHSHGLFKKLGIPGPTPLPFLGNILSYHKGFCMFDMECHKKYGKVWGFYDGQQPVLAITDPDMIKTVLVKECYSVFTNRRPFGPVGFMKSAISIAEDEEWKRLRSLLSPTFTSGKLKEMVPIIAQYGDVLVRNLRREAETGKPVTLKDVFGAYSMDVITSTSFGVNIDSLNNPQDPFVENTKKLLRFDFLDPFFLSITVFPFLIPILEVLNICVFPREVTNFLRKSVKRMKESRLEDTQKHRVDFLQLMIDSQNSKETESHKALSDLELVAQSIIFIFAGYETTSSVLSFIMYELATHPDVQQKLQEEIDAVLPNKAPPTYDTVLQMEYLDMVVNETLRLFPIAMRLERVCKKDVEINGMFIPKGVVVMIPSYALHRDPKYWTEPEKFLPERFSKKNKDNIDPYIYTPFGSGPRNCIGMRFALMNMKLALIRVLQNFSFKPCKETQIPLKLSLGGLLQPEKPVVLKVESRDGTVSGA
How it was run: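 20nM CYP3A4 + 25uM Luciferin-PPXE (=KM), 200mM KPO4; cpd 10 min RT; NADPH regen, 60 min RT; stop w/ detection buffer, 20 min; luminescence. Normalized to 57 uM ketoconazole.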

[9] = qHTS Assay for Lipid Storage Modulators (AID 1519; calls by dose curve); settings: Drosophila S3 cells, BODIPY lipid droplet/cell ratio, laser cytometry, cells loaded with oleic acid; for activity change, negative = inhibition: at 57.5 µM (top of the series)
How it was run: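 Cells seeded at 5,000 per well were treated with compounds over a concentration series and loaded with oleic acid (400 uM, as added). Lipid droplet fluorescence (488 nm excitation, 500-530 nm channel) was read by laser-scanning cytometry and normalized to 20 uM Triacsin C.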

[10] = target: Ubiquitin carboxyl-terminal hydrolase 1 (Homo sapiens) (UniProt O94782); test: Inhibitors of USP1/UAF1: Pilot qHTS (AID 504865; active means well fitted curve in the direction sought with a large enough effect; an effect the other way counts as inactive or inconclusive;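 further: rhodamine fluorescence freed from ubiquitin-rhodamine substrate followed over time; top concentration of the series differs between compounds; on the % scale 0 is the no-effect control and ±100 the full control effect; nearly all actives have a fitted effect of over 35% in size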)
Ubiquitin carboxyl-terminal hydrolase 1 (Homo sapiens), sequence (O94782 whole entry, looked up): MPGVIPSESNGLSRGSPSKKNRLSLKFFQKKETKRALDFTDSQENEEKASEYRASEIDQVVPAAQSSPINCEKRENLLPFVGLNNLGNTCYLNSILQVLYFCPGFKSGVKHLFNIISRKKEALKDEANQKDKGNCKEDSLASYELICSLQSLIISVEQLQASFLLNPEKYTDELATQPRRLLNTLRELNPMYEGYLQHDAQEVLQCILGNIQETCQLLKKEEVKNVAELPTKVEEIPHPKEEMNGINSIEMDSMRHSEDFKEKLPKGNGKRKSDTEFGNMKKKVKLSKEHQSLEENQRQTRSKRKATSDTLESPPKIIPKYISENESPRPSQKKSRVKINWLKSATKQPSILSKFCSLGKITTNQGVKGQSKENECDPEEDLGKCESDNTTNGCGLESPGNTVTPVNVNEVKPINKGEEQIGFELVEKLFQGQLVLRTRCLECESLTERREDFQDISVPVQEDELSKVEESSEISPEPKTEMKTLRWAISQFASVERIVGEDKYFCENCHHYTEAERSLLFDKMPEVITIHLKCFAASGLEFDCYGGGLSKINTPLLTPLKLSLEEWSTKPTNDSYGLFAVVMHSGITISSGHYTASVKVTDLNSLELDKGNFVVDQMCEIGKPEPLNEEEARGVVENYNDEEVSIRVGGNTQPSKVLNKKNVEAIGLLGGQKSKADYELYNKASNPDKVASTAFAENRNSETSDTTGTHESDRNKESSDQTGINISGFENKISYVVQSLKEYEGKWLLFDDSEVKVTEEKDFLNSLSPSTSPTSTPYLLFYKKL
How it was run: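 Enzyme-free wells gave the negative control, while test wells held 1nM USP1/UAF1 preincubated with compound for 15 min at room temperature. Ub-Rho at 150nM final started the reaction, and fluorescence at 480/540 nm was recorded kinetically.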

[11] = Primary qHTS for small molecule stabilizers of the endoplasmic reticulum resident proteome: Secreted ER Calcium Modulated Protein (SERCaMP) assay (AID 1508630; active means well fitted curve in the direction sought with a large enough effect; an effect the other way counts as inactive or inconclusive; further: on the % scale 0 is the no-effect control and ±100 the full control effect)
How it was run: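 GLuc-SERCaMP-expressing SH-SY5Y cells, pretreated 16 h with compound, are challenged with thapsigargin to empty ER calcium stores; after 4 h, coelenterazine is added directly to the medium and luminescence is imaged.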

[12] = NFAT Signaling Pathway (AID 444); settings: Jurkat NFAT-bla M1, carbachol, beta-lactamase ratio, 5 h; at 7.69 µM (top of the series) unless noted
How it was run: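 Read-out: CCF4 FRET ratio (460 nm/530 nm) after 1 h RT dye loading, used for %activity and AC50 from titration series. Cells: Jurkat NFAT-β-lactamase/M1 line, treated with compound plus 1 uM carbachol for 5 h, 37 °C.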

[13] = measured here: cell count channel max response
[14] = measured here: lipid channel max response

SMILES	activity change, negative = inhibition [1]	Potency [2]	activity, negative = inhibition [3]	Potency [4]	Potency [5]	Potency [6]	Potency [7]	Potency [8]	activity change, negative = inhibition [9]	max response [9, 13]	max response [9, 14]	Potency [10]	outcome [11]	activity change, negative = inhibition [12]
COc1ccc2[nH]cc(CCNc3ccnc(-c4cccc(NS(C)(=O)=O)c4)n3)c2c1	-8.22% (inactive)	1.58 µM (active)	-27.4% (inactive)	> 46 µM (inactive)	> 46 µM (inactive)	inactive	inactive	inactive	8.87% (inactive)	-1.88%	5.22%	inactive	inactive	–
Cc1cnc(CNc2cc(-c3ccoc3)ncn2)cn1	-2.94% (inactive)	25.1 µM (active)	-9.44% (inactive)	> 46 µM (inactive)	> 46 µM (inactive)	inactive	inactive	–	3.62% (inactive)	9.95%	14.7%	–	inactive	1.34% (inactive)
O=C(c1csnn1)N1CCC[C@@]2(CCN(Cc3cc(C(F)(F)F)cc(C(F)(F)F)c3)C2)C1	-0.847% (inactive)	–	-8.74% (inactive)	–	> 46 µM (inactive)	inactive	inactive	–	5.01% (inactive)	20.3%	22.1%	–	inactive	2.05% (inactive)
Cc1noc(C)c1C(=O)N1CCC2(CCCN(C(=O)Nc3ccccc3)C2)CC1	-21% (inactive)	12.6 µM (active)	-8.55% (inactive)	–	> 46 µM (inactive)	inactive	inactive	–	2.45% (inactive)	20.4%	27.5%	–	inactive	0.607% (inactive)
CNc1ncnc2ccc(-c3cccc(NS(C)(=O)=O)c3)cc12	-20.9% (inactive)	0.316 µM (active)	-3.45% (inactive)	> 46 µM (inactive)	> 46 µM (inactive)	inactive	inactive	inactive	1.53% (inactive)	-9.5%	-9.46%	–	inactive	–
Cc1noc(C)c1C(=O)N1CCC2(CC1)CN(c1ccccn1)C2	23.5% (inactive)	–	3.57% (inactive)	–	> 46 µM (inactive)	inactive	inactive	–	4.72% (inactive)	6.89%	15.4%	–	inactive	–
COc1ccc(C(=O)N2CCC[C@@]3(CCN(C(=O)NC(C)C)C3)C2)cc1	-14% (inactive)	12.6 µM (active)	-9.21% (inactive)	–	> 46 µM (inactive)	inactive	inactive	inactive	3.48% (inactive)	8.84%	15.8%	–	inactive	8.55% (inactive)
O=C(c1ccco1)N1CCC[C@@]2(CCN(c3ccccn3)C2)C1	4.46% (inactive)	–	-0.822% (inactive)	–	> 46 µM (inactive)	inactive	inactive	–	4.34% (inactive)	22.6%	30%	–	inactive	-3.78% (inactive)
O=C(c1ccncc1)N1CCC[C@@]2(CCN(Cc3ccncc3)C2)C1	14.5% (inactive)	–	-6.44% (inactive)	–	> 46 µM (inactive)	inactive	inactive	–	4.83% (inactive)	4.05%	12.8%	–	inactive	3.82% (inactive)
Cn1cccc1C(=O)N1CCC2(CC1)CN(Cc1ccc(C#N)cc1)C2	6.46% (inactive)	inactive	-7.55% (inactive)	–	> 46 µM (inactive)	inactive	inactive	–	4.17% (inactive)	20.5%	25.8%	–	inactive	–
CC(=O)N1CCC[C@@]2(CCN(Cc3nccs3)C2)C1	1.66% (inactive)	inactive	4.24% (inactive)	–	> 46 µM (inactive)	inactive	–	inactive	6.81% (inactive)	16.2%	26.9%	–	inactive	8.54% (inactive)
O=C(Nc1cccc(F)c1)N1CC2(CCN(C(=O)c3cnccn3)CC2)C1	-4.36% (inactive)	inactive	-2.15% (inactive)	–	> 46 µM (inactive)	inactive	inactive	–	6.82% (inactive)	10.6%	20.5%	–	inactive	20.8% (inactive)
COc1ccc(NC(=O)N2CC3(CCN(C(=O)c4csnn4)CC3)C2)cc1	20.6% (inactive)	inactive	-2.12% (inactive)	–	> 46 µM (inactive)	inactive	inactive	–	6.22% (inactive)	7.84%	18.1%	–	inactive	16.7% (inactive)
Cc1noc(C)c1C(=O)N1CCC2(CCCN(c3ccncc3)C2)CC1	6.75% (inactive)	inactive	8.27% (inactive)	–	> 46 µM (inactive)	inactive	inactive	inactive	5.44% (inactive)	15.3%	23.4%	–	inactive	–
COCC(=O)N1CCC2(CCN(Cc3ccc(C#N)cc3)CC2)CC1	-9.28% (inactive)	–	-0.16% (inactive)	–	> 46 µM (inactive)	inactive	inactive	–	4.27% (inactive)	17%	24.9%	–	inactive	–
CNc1nc(-c2ccccc2C(F)(F)F)nc2ccccc12	-1.48% (inactive)	0.251 µM (active)	3.95% (inactive)	> 46 µM (inactive)	> 46 µM (inactive)	inactive	inactive	–	5.47% (inactive)	10%	19.8%	–	inactive	5.59% (inactive)

SMILES	activity change, negative = inhibition [1]	Potency [2]	activity, negative = inhibition [3]	Potency [4]	Potency [5]	Potency [6]	Potency [7]	Potency [8]	activity change, negative = inhibition [9]	max response [9, 13]	max response [9, 14]	Potency [10]	outcome [11]	activity change, negative = inhibition [12]
Cn1cccc1C(=O)N1CCC2(CCCN(Cc3ccncc3)C2)CC1	-7.26% (inactive)	15.8 µM (active)	7.75% (inactive)	–	> 46 µM (inactive)	inactive	inactive	inactive	7.27% (inactive)	1.45%	14.6%	–	inactive	–
N#Cc1cccc(NC(=O)N2CC[C@@]3(CCCN(C(=O)c4ccco4)C3)C2)c1	-2.67% (inactive)	inactive	-1.84% (inactive)	–	> 46 µM (inactive)	inactive	inactive	inactive	6.04% (inactive)	4.12%	14%	–	inactive	3.83% (inactive)
Cc1nc2cnc(N3CCNCC3)nc2n(CCC#N)c1=O	-1.38% (inactive)	–	-12.7% (inactive)	> 9.22 µM (inactive)	> 46 µM (inactive)	inactive	inactive	–	4.65% (inactive)	11.9%	19.3%	–	inactive	-8.3% (inactive)
Cc1cnc(CNc2ncnc3ccc(-c4ccccc4CN(C)C)cc23)cn1	16.4% (inactive)	inactive	11.7% (inactive)	> 46 µM (inactive)	> 46 µM (inactive)	–	inactive	–	9.03% (inactive)	5.18%	15.6%	–	inactive	-29.4% (inactive)
O=C(c1csnn1)N1CCC2(CCN(Cc3ccccc3)CC2)CC1	13.9% (inactive)	inactive	-0.255% (inactive)	–	> 46 µM (inactive)	inactive	inactive	–	-4.6% (inactive)	4.52%	1.17%	–	inactive	–
O=C(c1ccncc1)N1CCC2(CCN(Cc3nccs3)CC2)CC1	6.32% (inactive)	inactive	4.96% (inactive)	–	> 46 µM (inactive)	–	–	–	-1.51% (inactive)	5.19%	5.04%	–	inactive	–
O=C(c1cc(C(F)(F)F)cc(C(F)(F)F)c1)N1CCC2(CC1)CN(c1ccncc1)C2	13% (inactive)	inactive	3.13% (inactive)	–	> 46 µM (inactive)	–	–	–	2.27% (inactive)	-2.54%	0.518%	–	inactive	–
CC(=O)NCCNc1nc(-c2ccc(N(C)C)cc2)nc2ccccc12	7.41% (inactive)	3.16 µM (active)	–	> 46 µM (inactive)	> 46 µM (inactive)	inactive	inactive	inactive	9.02% (inactive)	13%	24.4%	inactive	inactive	-28.2% (inactive)
O=C(c1cc(C(F)(F)F)cc(C(F)(F)F)c1)N1CCC2(CCN(Cc3ccncc3)CC2)CC1	-22.8% (inactive)	–	6.58% (inactive)	–	> 46 µM (inactive)	inactive	inactive	–	3.65% (inactive)	7.35%	10.5%	–	inactive	–
CN(C)c1ccc(-c2nc(N(C)C)c3ccccc3n2)cc1	3.53% (inactive)	0.251 µM (active)	–	> 46 µM (inactive)	> 46 µM (inactive)	inactive	–	inactive	-3.41% (inactive)	2.51%	-1.1%	inactive	inactive	-21.8% (inactive)
N#Cc1ccc(CN2CC3(CCN(C(=O)c4cnccn4)CC3)C2)cc1	-10.3% (inactive)	–	11.6% (inactive)	–	> 46 µM (inactive)	inactive	inactive	–	3.16% (inactive)	15%	20.2%	–	inactive	–
CC(C)CN1CCC2(CC1)CCN(S(=O)(=O)c1ccccc1)CC2	-4.17% (inactive)	inactive	-1.58% (inactive)	–	–	inactive	inactive	–	2.93% (inactive)	-0.0585%	3.86%	–	inactive	–
COc1ccccc1CN1CCCC2(CCN(C(=O)c3csnn3)CC2)C1	3.73% (inactive)	inactive	0.773% (inactive)	–	> 46 µM (inactive)	inactive	inactive	inactive	6.98% (inactive)	9.62%	21.2%	–	inactive	–
O=C(c1ccncc1)N1CCC2(CC1)CCN(c1ccc(-c3ccccc3)cc1)CC2	-18.3% (inactive)	–	-9.73% (inactive)	–	> 46 µM (inactive)	inactive	inactive	–	0.379% (inactive)	-2.77%	2.35%	–	inactive	14.4% (inactive)
COc1ccc(CNc2cc(-c3ccccc3CN(C)C)ncn2)c(OC)c1	-0.546% (inactive)	15.8 µM (active)	10.5% (inactive)	> 46 µM (inactive)	> 46 µM (inactive)	inactive	inactive	inactive	3.53% (inactive)	8.17%	12.8%	inactive	inactive	–
CC(=O)NCCNc1ncncc1-c1ccccc1C(F)(F)F	1.26% (inactive)	inactive	6.6% (inactive)	> 46 µM (inactive)	> 46 µM (inactive)	inactive	inactive	inactive	-1.77% (inactive)	-7.27%	-8.94%	inactive	inactive	–
